Rows were chosen to be rich in hits. Some 1.8% of all compounds tested hit in one or more screens of this group.
APOBEC3G inh: APOBEC3G DNA deaminase inhibitors, primary screen, biochemical, fluorescence, single-stranded DNA substrate, uHTS. 330,000 compounds, 0.28% hits. AID 493012, 2011. recombinant A3G, ssDNA deamination FAM/TAMRA fluorescence. inhibition, % at 20 µM. DNA dC->dU-editing enzyme APOBEC-3G (Homo sapiens), Q9HC16;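 active = inhibition of at least 40% at 20 µM, with no more than 30% in the related APOBEC3A deaminase screen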;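 note: plate controls were DMSO wells with A3G for no effect and wells lacking A3G enzyme for full effect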
MIN6 prolif-1: inducers of MIN6 beta-cell proliferation, primary screen, ATP luminescence, uHTS | MIN6 cells proliferation, ATPlite luminescence, 48 h; cells starved in 0.2% serum; 100% = growth in 10% serum | proliferation, % at 10 µM | 330,000 compounds, 0.29% hits | AID 2380, 2010;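 active = compounds whose signal lies at least 3.5 SD above the mean of all wells on their plate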;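 note: 0% = DMSO-treated cells in low-serum medium and 100% = 10% serum control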
APOBEC3A inh: APOBEC3A ssDNA deaminase inhibitors, primary screen, selectivity assay for APOBEC3G inhibitor project, biochemical, FAM/TAMRA oligo cleavage fluorescence; DNA dC->dU-editing enzyme APOBEC-3A (Homo sapiens), P31941; recombinant A3A, FAM/TAMRA ssDNA deamination fluorescence; inhibition, % at 20 µM; 330,000 compounds, 0.41% hits;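 active = at least 40% inhibition at 20 µM here, with at most 30% in a related deaminase screen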;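 note: plate controls were A3A with DMSO for no effect and wells lacking A3A enzyme for full effect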
VLA-4 inh: inhibition in human VLA-4 binding assay, primary screen, VLA-4 allosteric modulator project, MLPCN library, flow cytometry, VLA-4 expressing cells. Integrin alpha-4 (Homo sapiens), P13612. ligand binding flow cytometry. inhibition, % (about 7 µM as worked out from the volumes in the protocol). 330,000 compounds, 0.2% hits. AID 2557, 2010; in the data active = inhibition above about 50%
CendR NRP1 mod: modulators of CendR peptide binding to NRP-1, primary screen, biochemical, fluorescence polarization, uHTS; 360,000 compounds, 0.85% hits; Neuropilin-1 (Homo sapiens), O14786; FAM-RPARPAR peptide binding to NRP-1; inhibition, % at 25 µM;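 active = inhibition or corrected inhibition above about 18%, plus a signal ratio from 0.5 to 1.5, limit read from the data, passing the limit was not always enough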
MIN6 prolif-2: inducers of beta-cell proliferation in MIN6, confirmation, MIN6 cells, mouse; proliferation increase, % at 50 µM; shares compounds with MIN6 prolif-1; 920 tested, under 10 active; ATPlite luminescence, 48 h; cells kept in 0.2% serum; scaled between 0.2% and 10% serum;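 active = proliferation increase above 40% at any of the four tested concentrations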
An asterisk follows results filed as active; . = not tested or not shown.

SMILES	APOBEC3G inh	MIN6 prolif-1	APOBEC3A inh	VLA-4 inh	CendR NRP1 mod	MIN6 prolif-2
CNC(=S)N(CCc1c(C)[nH]c2ccc(C)cc12)Cc1cccnc1	-7	13*	-4	-137	-1	-4
COc1ccc(F)cc1-c1cc(C(=O)NCc2cc(C(F)(F)F)cc(C(F)(F)F)c2)[nH]n1	.	.	.	.	2	.
CCOC(=O)C1=C(COC(=O)/C=C/c2ccccc2)NC(=O)NC1C (centres undefined)	-8	12*	-2	5	4	5
CCCCOc1ccc(C(=O)NCC(=O)NCC(c2ccc(OC)cc2)N2CCOCC2)cc1 (centres undefined)	-1	1	-4	8	-13	.
CCOc1ccc(C(=O)NCC(=O)OCCCC(=O)c2ccc(F)cc2)cc1OCC	-11	14*	-4	-15	-5	-2
Cc1ccc(NC(=O)Nc2ccc3c(c2)OCO3)cc1F	-4	2	-2	2	10	.
C[C@H](CO)N1C[C@H](C)[C@H](CN(C)C(=O)N[C@H](C)c2ccccc2)OCc2ccccc2-c2c(n(C)c3ccccc23)C1=O	.	.	.	.	-3	.
CCn1c(=O)n(CC)c2cc(N3CCCC3)c(NC(=O)c3cccc(OC)c3)cc21	-9	17*	-8	12	19	-6
Cc1ccc(-c2nn3c(C)nnc3c3ccccc23)cc1S(=O)(=O)NC(C)(C)CO	1	-5	3	-8	-11	.
O=[N+]([O-])c1ccc(Cc2ccc([N+](=O)[O-])cc2)cc1	.	.	.	.	-3	.
CCOC(=O)/C(C(=Nc1ccccc1)Nc1ccccc1)=C(\C)O	-3	7.0*	-6	21	5	-5
COC(=O)CSc1nnc(-c2ccco2)n1-c1ccc(C)cc1	-3	7.4*	-1	3	-18	2
CC1CN(C(=O)COC(=O)c2ccc(C#N)cc2)CC(C)O1 (centres undefined)	-11	-1	-4	-2	7	.
O=C(NCc1ccco1)c1cc2nc(-c3cccs3)cc(C(F)(F)F)n2n1	-7	7.8*	0	20	-4	5
COc1cccc(C(C(=O)NC2CCCCC2)N(C(=O)c2ccco2)c2ccc(-n3cnnn3)c(C)c2)c1 (centres undefined)	-5	7.7*	-2	1	-4	-2
O=C1C(=NO)C(c2ccccc2)Oc2ccccc21 (centres undefined)	.	.	.	.	-4	.
O=c1ccn(-c2cccc(C(F)(F)F)c2)nc1-c1ccn(-c2ccccc2F)n1	-5	9.4*	1	-3	10	-6
N#CC(c1ccccn1)c1ncc(C(F)(F)F)cc1Cl (centres undefined)	4	8.3*	3	-3	6	6
CC(=O)c1cccc(NC(=O)CSc2nc(C3CC3)nc3ccccc23)c1	-6	0.0*	1	4	-1	-4
CCC[C@@H](O)c1cc2cc(OC)c(OC)cc2c(=O)o1	-5	12*	2	21	10	-6
CC(C)(Oc1ccc(Cl)cc1)C(=O)Nc1c2c(nn1C(C)(C)C)CS(=O)(=O)C2	-6	15*	-4	-26	9	3
Cc1ccc(CNC(=O)C2CCCN(C(=O)Nc3ccc(F)cc3)C2)cc1 (centres undefined)	-5	10*	-3	3	-4	0
COc1ccc(Cn2nnnc2CN(Cc2cc3cc(C)ccc3[nH]c2=O)C2CCCC2)cc1	6	-3	-3	5	-8	.
CCn1nc(NC(=O)c2cccs2)c2cc3ccccc3nc21	-6	8.2*	-4	-1	5	-6
COCCNC(=O)C1(C)CCCN(C(=O)c2ccc3snnc3c2)C1 (centres undefined)	.	.	.	.	3	.
SMILES	APOBEC3G inh	MIN6 prolif-1	APOBEC3A inh	VLA-4 inh	CendR NRP1 mod	MIN6 prolif-2
O=C(N/N=C/c1ccncc1)c1cccs1	-5	-3	-1	3	5	.
CCC(Cc1ccccc1)NC(=O)Cn1cccc1C(=O)c1ccccc1 (centres undefined)	-6	16*	-6	-1	-7	-6
O=S(=O)(c1ccccc1Cl)N1CCCC(c2nc(-c3cccnc3)no2)C1 (centres undefined)	-6	7.4*	-4	-7	-11	-4
CCc1nn(C(CC)C(=O)NCc2cccc(OC)c2OC)c(=O)c2cc3occc3n12 (centres undefined)	-6	14*	-3	3	-1	-6
CN(C)S(=O)(=O)c1cccc(NC(=O)CN2C(=O)NC(Cc3ccccc3)C2=O)c1 (centres undefined)	-11	0	-4	8	-8	.
CC(C)c1nc2n[nH]c(N)c2c2c1CCCC2	-2	6.1*	-2	14	4	7
CCc1ccc(N(CC(=O)N2CCOCC2)S(C)(=O)=O)cc1	-5	4	-3	11	7	.
CCC(=O)N1CCC2(CC1)Oc1ccc(F)cc1C(=O)C21CC(c2ccc(Cl)cc2)=NO1 (centres undefined)	-8	-5	0	-6	-8	.
CC(OC(=O)Nc1ccccc1)C(=O)OC1CCCCC1 (centres undefined)	.	.	.	.	7	.
COc1cccc(NC(=O)CN(C)C(=O)c2cn(-c3ccccc3)nc2-c2cccnc2)c1	-9	9.5*	-7	12	-5	-4
c1cc(-c2nnc3sc(C4CCCCC4)nn23)ccn1	-12	9.0*	-9	9	2	3
CCOCCc1nnc(NC(=O)CCC2CCCCC2)s1	-9	4	-2	9	6	.
O=C(CSc1nnc(CNC(=O)C23CC4CC(CC(C4)C2)C3)n1-c1ccc(F)cc1)Nc1ccccc1	-8	0	-3	-14	-6	.
Cn1cnc([N+](=O)[O-])c1Nc1cccc(O)c1	-3	-3	-3	-2	6	.
COc1ccc(S(=O)(=O)N2CCN3CCCC3C2)cc1 (centres undefined)	0	-1	-5	8	-10	.
Cc1nn(-c2ccccc2)c2sc(-c3nnc(SCC(=O)O)o3)cc12	-3	5.1*	-5	13	-11	-2
COC(=O)c1ccc(CO/N=C/c2ccc(OC)cc2OC)cc1	-9	8.0*	-3	-6	-4	0
O=C(COC(=O)c1ccc2c(c1)OCO2)Nc1ccccc1Cl	-3	0	-1	-12	4	.
CC(=O)Nc1ccc2nc(-c3cccn3C)[nH]c2c1	1	3	0	11	2	.
Cc1cc(C)c2c(N)c3ccccc3nc2n1	6	7.5*	16	-6	-28	-6
O=C(O)[C@H](Cc1ccccc1)NC(=O)N1CCC(Cc2ccccc2)CC1	0	-2	2	3	-3	.

Bioassay records from PubChem BioAssay.
